Several values for one entry are separate records, joined by “and”; a condition that tells them apart may be missing. Equal entries are not always repeated.
tested on: HEK293 WT BDD-FVIII-Gluc; assay: secreted FVIII-Gluc luciferase Z-score vs DMSO control; higher = more FVIII-Gluc secretion; conditions: 5 µM
Procedure: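 Natural plant-compound library (480 compounds, ST catalogue IDs) screened on HEK293 cells stably expressing WT BDD-FVIII-Gaussia luciferase fusion at 5 µM. Secreted Gluc activity in the medium is given as a Z-score relative to DMSO controls.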

Compared with `O=C(O)CNC(=O)c1ccccc1`, `CN1C(CC(=O)c2ccccc2)CCC[C@H]1CC(O)c1ccccc1` (stereo not given in full) is lower in “secreted FVIII-Gluc luciferase Z-score” value: 1.07 for the first, -0.246 for the second.

Going from `COc1ccc(C(=O)C2C3C4COC(O4)C(=O)C3C3C=Cc4ccccc4N32)c(OC)c1` (stereo not given) to `COc1ccc2c(=O)cc(-c3ccccc3)oc2c1O`, the “secreted FVIII-Gluc luciferase Z-score” value rises from -0.809 to 0.609.

Going from `O=c1cc(-c2ccccc2O)oc2c(O)c(O)ccc12` to `O=c1cc(-c2cccc(O)c2)oc2cccc(O)c12`, the “secreted FVIII-Gluc luciferase Z-score” value rises from 0.356 to 0.424.

Compared with `Cc1ccc2oc(-c3ccccc3)cc(=O)c2c1`, `COc1cc(O)c2c(=O)cc(-c3ccccc3)oc2c1` is higher in “secreted FVIII-Gluc luciferase Z-score” value: 0.845 for the first, 1.12 for the second.

Compared with `NCC1OC(OC2C(CO)OC(OC3C(O)C(N)CC(N)C3OC3OC(CO)C(O)CC3N)C2O)C(N)C(O)C1OC1OC(CO)C(O)C(O)C1O` (stereo not given), `NC[C@@H]1O[C@H](O[C@H]2[C@@H](O)[C@H](O[C@@H]3[C@@H](O)[C@H](N)C[C@H](N)[C@H]3O[C@H]3O[C@H](CN)[C@@H](O)[C@H](O)[C@H]3N)O[C@@H]2CO)[C@H](N)[C@@H](O)[C@@H]1O` is lower in “secreted FVIII-Gluc luciferase Z-score” value: 1.54 for the first, 0.572 for the second.

Going from `O=C(O)CCCCC1CCSS1` (stereo not given) to `N[C@H](CCC(=O)O)C(=O)O`, the “secreted FVIII-Gluc luciferase Z-score” value falls from -0.0345 to -0.453.

Compared with `O[C@@H]1COC2C1OC[C@@H]2O` (stereo not given in full), `Nc1ccn([C@@H]2O[C@H](CO)[C@@H](O)[C@H]2O)c(=O)n1` is higher in “secreted FVIII-Gluc luciferase Z-score” value: 0.547 for the first, 1.12 for the second.

First: O=C1c2ccccc2C(=O)c2c(O)c(O)cc(O)c21
Second: O=C1C[C@H](c2ccccc2)Oc2cc(O)cc(O)c21
The “secreted FVIII-Gluc luciferase Z-score” value of the first is lower: -0.332 for the first, 0.533 for the second.

Going from `COc1ccc2oc(-c3ccc(O)cc3)cc(=O)c2c1` to `COc1ccc(-c2cc(=O)c3ccc(O)cc3o2)cc1`, the “secreted FVIII-Gluc luciferase Z-score” value falls from 1.23 to 1.22.

Compared with `CC1(C)CC[C@]2(C(=O)O)CC[C@]3(C)C(=CCC4[C@@]5(C)CC[C@H](O)C(C)(C)C5[C@H](O)C[C@]43C)C2C1` (stereo not given in full), `CC1(C)CCC[C@@]2(C)C1CCC1(C)OC(=O)CC12` (stereo not given in full) is higher in “secreted FVIII-Gluc luciferase Z-score” value: 0.207 for the first, 0.281 for the second.

Going from `COc1ccc(-c2cc(=O)c3c(O)cc(O)cc3o2)cc1` to `O=c1c(-c2ccc(O)cc2)coc2cc(O)cc(O)c12`, the “secreted FVIII-Gluc luciferase Z-score” value falls from 0.381 to -1.4.

Going from `CC(C)[C@@H]1CC[C@@H](C)C[C@H]1OC(=O)[C@@H](C)O` to `CC1CC[C@H](C(C)C)C(O)C1` (stereo not given in full), the “secreted FVIII-Gluc luciferase Z-score” value rises from -0.146 to 0.453.

Compared with `Nc1nc2ncc(CNc3ccc(C(=O)NC(CCC(=O)O)C(=O)O)cc3)nc2c(=O)[nH]1` (stereo not given), `Cc1cc2nc3c(=O)[nH]c(=O)nc-3n(CC(O)C(O)C(O)CO)c2cc1C` (stereo not given) is higher in “secreted FVIII-Gluc luciferase Z-score” value: -0.865 for the first, 0.252 for the second.

First: O=C1C=CC2=C3c4cc(O)c(O)cc4CC3(O)COC2=C1O (stereo not given)
Second: COc1ccc(-c2oc3ccc(C)cc3c(=O)c2O)cc1OC
The “secreted FVIII-Gluc luciferase Z-score” value of the first is higher: 0.729 for the first, -0.624 for the second.

Compared with `C[C@H]1C[C@]2(O[C@@H]2C)C(=O)O[C@@H]2CCN(C)C/C=C(/COC(=O)[C@]1(C)O)C2=O`, `C[C@H](CCC(=O)O)[C@H]1CC[C@H]2[C@@H]3C(=O)C[C@@H]4CC(=O)CC[C@]4(C)[C@H]3CC(=O)[C@]12C` is higher in “secreted FVIII-Gluc luciferase Z-score” value: 0.213 for the first, 0.818 for the second.

Going from `C/C(=C\CNc1ncnc2nc[nH]c12)CO` to `O=c1[nH]c(=O)c2ncn([C@@H]3O[C@H](CO)[C@@H](O)[C@H]3O)c2[nH]1`, the “secreted FVIII-Gluc luciferase Z-score” value falls from 0.549 to 0.541.

Going from `C=C(C)[C@H]1CC=C(C)C(=O)C1` to `Cn1c(=O)c2c(ncn2C)n(C)c1=O`, the “secreted FVIII-Gluc luciferase Z-score” value falls from 0.764 to -0.0716.

First: CC(=O)Oc1c(C)c(C)c2c(c1C)CCC(C)(CCCC(C)CCCC(C)CCCC(C)C)O2 (stereo not given)
Second: CC1=C(C2=C(C)C(C(C)C)C3=C(C(=O)C(O)C3O)C2O)C(O)C2=C(C(O)C(O)C2=O)C1C(C)C (stereo not given)
The “secreted FVIII-Gluc luciferase Z-score” value of the first is higher: 0.728 for the first, -0.542 for the second.

Going from `COc1ccc2c(c1OC)C(=O)O[C@H]2[C@H]1c2c(cc3c(c2OC)OCO3)CCN1C` to `CC[C@@H]1OC(=O)[C@@H](C)[C@H](O[C@H]2C[C@@](C)(OC)[C@@H](O)[C@H](C)O2)C(C)[C@H](O[C@H]2O[C@@H](C)C[C@@H](N(C)C)[C@@H]2O)[C@@](C)(O)C[C@H](C)C(=O)[C@@H](C)[C@H](O)[C@@]1(C)O` (stereo not given in full), the “secreted FVIII-Gluc luciferase Z-score” value falls from 0.932 to -1.17.

`CC(C)CC(N)C(=O)O` (stereo not given) was tested, and the “secreted FVIII-Gluc luciferase Z-score” value was 0.117.

`O=C(CCc1ccc(O)cc1)c1c(O)cc(O)cc1O[C@@H]1O[C@H](CO)[C@@H](O)[C@H](O)[C@H]1O` was tested, and the “secreted FVIII-Gluc luciferase Z-score” value was 0.224 and 0.244.
